TrxR1 inh: inhibitors of rat thioredoxin reductase 1. O89049. recombinant rTrxR1, NADPH fluorescence consumption, selenite substrate. Potency, µM (highest dose often 114 µM), for inactives: at the top dose activity change, negative = inhibition, actives largely listed as inhibitors. 390,000 compounds, 1% hits. AID 588453; further: on the % scale 0 is the no-effect control and ±100 the full control effect; nearly all actives have a fitted effect of over 65% in size
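Rat TrxR1 (90 nM in the dispensed reagent) was pre-reduced with 400 uM NADPH for 5 min at room temperature, then incubated with compound for 15 min. After 400 uM selenite was added, NADPH fluorescence (Ex 340/Em 450 nm) was followed for 8 min.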
VDR inhibitor: vitamin D3 receptor (human) inhibition | Potency, µM, inactives show max response, negative = inhibition, actives largely listed as inhibitors | AID 504847 | VDR-SRC2-3 peptide fluorescence polarization, 2 h | 400,000 compounds, 0.93% hits; further: on the % scale 0 is the no-effect control and ±100 the full control effect
Target sequence (P11473 whole entry, looked up): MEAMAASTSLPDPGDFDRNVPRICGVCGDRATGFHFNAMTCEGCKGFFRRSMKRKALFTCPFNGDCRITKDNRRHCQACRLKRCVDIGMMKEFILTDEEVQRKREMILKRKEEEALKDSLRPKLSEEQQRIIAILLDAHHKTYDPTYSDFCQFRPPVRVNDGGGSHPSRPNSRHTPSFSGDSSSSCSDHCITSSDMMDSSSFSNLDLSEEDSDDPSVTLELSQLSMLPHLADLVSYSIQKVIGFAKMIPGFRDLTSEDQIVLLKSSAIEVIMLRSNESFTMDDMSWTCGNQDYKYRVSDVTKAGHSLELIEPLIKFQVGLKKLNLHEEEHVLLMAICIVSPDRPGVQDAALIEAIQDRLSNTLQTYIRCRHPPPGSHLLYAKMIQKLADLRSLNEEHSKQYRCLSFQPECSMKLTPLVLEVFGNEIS
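After 23 nl compound addition and a short centrifugation, plates sat for 2 hours at ambient temperature; polarization of fluorescence then indicated loss of VDR binding to peptide SRC2-3.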
Vif-A3F inh: inhibitors of Vif-A3F interaction; Potency, µM (highest dose often 46.1 µM), for inactives: top-dose activity, negative = active; 390,000 compounds, 0.2% hits; HeLa A3F-eYFP + Vif (tagged APOBEC3F with the HIV-1 protein that degrades it), YFP fluorescence increase; further: % of control where 0% means no effect; nearly all actives have a fitted effect of over 65% in size
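HeLa cells stably expressing Vif plus C-terminally eYFP-tagged A3F were seeded, incubated overnight at 37 deg C, dosed with compound, incubated overnight again at 37 deg C. Yellow fluorescence (Ex 488/Em 500-530) reported blocked Vif-mediated A3F-eYFP degradation.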
TrxR1 substrate: is turned over as a substrate by rat TrxR1; O89049; purified TrxR1 substrate turnover, NADPH consumption readout; Potency, µM (highest dose often 114 µM), inactives show at the highest dose activity change, negative = substrate turnover; 390,000 compounds, 0.01% hits; further: on the % scale 0 is the no-effect control and ±100 the full control effect; nearly all actives have a fitted effect of over 50% in size
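Rat TrxR1, dispensed at 90 nM, was prereduced with 400 uM NADPH (final) for 5 min at ~22 deg C, then incubated with compound 15 min before 400 uM selenite. A first-read NADPH fluorescence drop versus no-compound background flagged substrates.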
Vif-APOBEC3G blk: inhibitors of Vif-APOBEC3G interaction; Q9HC16; HeLa A3G-eYFP + Vif (tagged APOBEC3G with the HIV-1 protein that degrades it), YFP fluorescence, overnight; Potency, µM (titrated, usually from 46.1 µM), for inactives: at the highest dose activity, negative = active, actives largely listed as inhibitors; 410,000 compounds, 0.076% hits; AID 602310; further: on the % scale 0 is the no-effect control and ±100 the full control effect; nearly all actives have a fitted effect of over 60% in size
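HeLa cells stably expressing Vif and C-terminally eYFP-tagged A3G, seeded overnight at 37 deg C, then exposed to compound by pintool overnight at 37 deg C. Rise in yellow fluorescence (Ex 488/Em 500-530, Acumen) marks blocked Vif-driven A3G degradation.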
An asterisk follows results filed as active; ! = not active in a repeat; [ ] = dose if it differs, or a comment. Only some compounds are listed: those with a hit (about 1.8% of all), similar ones and a draw of the others. The call rests on the fitted dose curve; in most records, active means well fitted curve in the direction sought with a large enough effect; inconclusive means small, poorly fitted or top-dose-only effect, or another doubt; inactive means no such curve, though single readings can be large; an effect the other way counts as inactive or inconclusive. Potency means the concentration at half of the fitted maximal effect.

Screening Cc1ccc(C(=O)Nc2ccc3nc(SCC(=O)N4CCCc5ccccc54)sc3c2)cc1 returned TrxR1 inh 38%, VDR inhibitor 20%, Vif-A3F inh 5%, TrxR1 substrate 3% and Vif-APOBEC3G blk 3%.
For Clc1ccc(/C=C/c2ccncc2)cc1Cl the results were TrxR1 inh inconclusive, TrxR1 substrate 1% and Vif-APOBEC3G blk -2%.
CC1(C)CC(=O)C2=C(C1)OC(N)=C(C#N)C2C#Cc1ccccc1 (centres undefined) was read as TrxR1 inh 2.5µM*, VDR inhibitor 45µM*, Vif-A3F inh -27%, TrxR1 substrate -3% and Vif-APOBEC3G blk 1%.
`COC(=O)CS(=O)(=O)c1nnc([C@H](Cc2ccccc2)NC(=O)OC(C)(C)C)o1` gave TrxR1 inh 1.3µM*, VDR inhibitor inconclusive, Vif-A3F inh 2%, TrxR1 substrate 1% and Vif-APOBEC3G blk inconclusive.
CCCN1CNc2c(c(=O)[nH]c(=S)n2CCc2cccc(C)c2)C1 was read as TrxR1 inh -2%, VDR inhibitor 16% and TrxR1 substrate 2%.
O=[N+]([O-])c1ccc(SNc2ccccc2)c([N+](=O)[O-])c1 was read as TrxR1 inh 16%[11.4 µM], VDR inhibitor -9%, Vif-A3F inh 14%, TrxR1 substrate 6%[11.4 µM] and Vif-APOBEC3G blk -12%.
`COc1cccc(-c2cncnc2NCc2ccccc2)c1` gave VDR inhibitor 4%.
Screening CC1CC(C)(C)Nc2ccc(N=O)cc21 (centres undefined) returned TrxR1 inh 0.89µM*, VDR inhibitor -28%, Vif-A3F inh 2%, TrxR1 substrate -4%[57.1 µM] and Vif-APOBEC3G blk -5%.
`c1ccc(C[n+]2csc3ccccc32)cc1` gave TrxR1 inh 43%, VDR inhibitor 40µM*, Vif-A3F inh -3%, TrxR1 substrate 3% and Vif-APOBEC3G blk 4%.
`COc1cc(C2SC[C@H]3C(=O)N(c4ccccc4)C(=O)N23)cc(OC)c1OC` (some centres undefined) gave TrxR1 inh 79µM*, VDR inhibitor -6%, Vif-A3F inh -6%, TrxR1 substrate -2% and Vif-APOBEC3G blk 3%.
For COc1cc(/C=C(\C#N)c2nc3ccccc3s2)ccc1OCC(=O)Nc1ccccc1 the results were TrxR1 inh -4%, VDR inhibitor 5%, Vif-A3F inh inconclusive, TrxR1 substrate -5% and Vif-APOBEC3G blk 10µM*.
Screening Cn1cccc1-c1cc2n(n1)CCC(=O)N2CCCC(=O)NCc1cccc(Cl)c1 returned TrxR1 inh 15%[57.1 µM], VDR inhibitor 9%, Vif-A3F inh 1%, TrxR1 substrate 4%[57.1 µM] and Vif-APOBEC3G blk -3%.
Screening C=CCOC(=O)C(=O)/C=C/c1c(C)n(C)n(-c2ccccc2)c1=O returned TrxR1 inh 1%, VDR inhibitor -14%, Vif-A3F inh -3%, TrxR1 substrate -6% and Vif-APOBEC3G blk 1%.
CCOC(=O)C1=C(C)N(C)C(C)=C(C(=O)OCC)C1c1cccnc1 was read as TrxR1 inh -15%[57.1 µM], VDR inhibitor -6%, Vif-A3F inh 1%, TrxR1 substrate -8%[57.1 µM] and Vif-APOBEC3G blk 1%.
Screening Fc1ccc(Nc2ncnc3ccc(-c4ccoc4)cc23)cc1 returned VDR inhibitor 40µM*.
Screening COc1ccccc1NC(C)C(=O)c1c(C)[nH]c2ccccc12 (centres undefined) returned TrxR1 inh -1%, TrxR1 substrate -4% and Vif-APOBEC3G blk -3%.
For O=C(C1CCCO1)N1CCN(Cc2c(O)ccc3ccccc23)CC1 (centres undefined) the results were TrxR1 inh 7.1µM*, VDR inhibitor 50µM*, Vif-A3F inh -10%, TrxR1 substrate 9% and Vif-APOBEC3G blk 2%.
For Cc1ccc(C(=O)Sc2cccccc2=O)cc1 the results were TrxR1 inh 0.63µM*, VDR inhibitor 20µM*, Vif-A3F inh inconclusive, TrxR1 substrate 3%[57.1 µM] and Vif-APOBEC3G blk inconclusive.
`O=S(=O)(c1ccccc1Br)N1CCN(c2nc(-c3cccs3)nc3ccccc23)CC1` gave TrxR1 inh 21%, VDR inhibitor -14%, TrxR1 substrate 18% and Vif-APOBEC3G blk 1%.
For Cc1ccc(S(=O)(=O)N2CCCC2C(=O)OCc2ccco2)cc1 (centres undefined) the results were TrxR1 inh 7.9µM*, VDR inhibitor 2%, Vif-A3F inh -6%, TrxR1 substrate 10% and Vif-APOBEC3G blk -1%.
`Cc1cc(C)cc(C(=O)NC(=S)Nc2cccnc2)c1` gave TrxR1 inh 45µM*, VDR inhibitor 4%, Vif-A3F inh inconclusive, TrxR1 substrate 4% and Vif-APOBEC3G blk -12%.
NC1=NC(=O)/C(=C\c2ccc(-c3ccccc3[N+](=O)[O-])o2)S1 was read as TrxR1 inh inconclusive and TrxR1 substrate -7%.
For COc1ccccc1N1CCN(S(=O)(=O)c2ccc(-c3ccno3)cc2OC)CC1 the results were TrxR1 inh 10%[57.1 µM], VDR inhibitor -1%, Vif-A3F inh -13%, TrxR1 substrate -6%[57.1 µM] and Vif-APOBEC3G blk -1%.
COc1cc(/C=C2\C(=N)N3N=C(S(C)(=O)=O)SC3=NC2=O)ccc1OC(=O)c1ccco1 was read as TrxR1 inh inconclusive, VDR inhibitor 79µM*, Vif-A3F inh 7.1µM*, TrxR1 substrate -23% and Vif-APOBEC3G blk -1%.
For Cc1cc(C)cc(OC(=O)CS(=O)c2ccc(C(F)(F)F)cc2[N+](=O)[O-])c1 (centres undefined) the results were TrxR1 inh inconclusive, VDR inhibitor 20µM*, Vif-A3F inh 2%, TrxR1 substrate -18% and Vif-APOBEC3G blk -15%.
